Assay results published in PubChem BioAssay AID1159580 (chemical genetic matrix, 2015).
Screen size: about 5,500 compounds; about 2,000 (36%) were called active. Not shown: some 18% with an inconclusive outcome. No stated cut-off is given here; in the data, active means normalized growth mostly below about 0.91 (no sharp cut-off); inconclusive means no clear call, values can overlap the other calls; inactive means mostly above about 0.92. Some of the results follow.

Assay: chemical genetic growth profiling, strain panel (AID 1159580);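 further: tested at 20 µM; growth read once vehicle control cultures reached saturation at 30 °C; 1 = growth at the plate median or of vehicle wells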
Conditions: growth OD

Measured: normalized growth

CCCCCN=C(N)N/N=C\c1c[nH]c2ccc(OC)cc12
inactive: S. cerevisiae deletion strains, locus YJR043C, strain POL32, stronger effect = lower value 0.989 | S. cerevisiae deletion strains, locus YJR075W, strain HOC1, stronger effect = lower value 0.996 | S. cerevisiae deletion strains, locus YKL009W, strain mrt4, stronger effect = lower value 0.974 | S. cerevisiae deletion strains, locus YKL068W, stronger effect = lower value 0.993 | S. cerevisiae deletion strains, locus YKL085W, strain MDH1 (second series), stronger effect = lower value 0.956 | S. cerevisiae deletion strains, locus YKL085W, strain MDH1, stronger effect = lower value 0.956 | S. cerevisiae deletion strains, locus YKL160W, strain elf1, stronger effect = lower value 1.01 | S. cerevisiae deletion strains, locus YKL190W, strain CNB1, stronger effect = lower value 1.01 | S. cerevisiae deletion strains, locus YKR001C, strain vps1, stronger effect = lower value 1.03 | S. cerevisiae deletion strains, locus YKR026C, strain gcn3, stronger effect = lower value 1.01 | S. cerevisiae deletion strains, locus YKR091W, strain srl3, stronger effect = lower value 0.992 | S. cerevisiae deletion strains, locus YLL001W, strain dnm1, stronger effect = lower value 1.01 | S. cerevisiae deletion strains, locus YLL026W, stronger effect = lower value 1.01 | S. cerevisiae deletion strains, locus YLL041C, strain sdh2, stronger effect = lower value 1 | S. cerevisiae deletion strains, locus YLR027C, strain aat2, stronger effect = lower value 1 | S. cerevisiae deletion strains, locus YLR039C, strain RIC1, stronger effect = lower value 1.08 | S. cerevisiae deletion strains, locus YLR058C, strain SHM2, stronger effect = lower value 0.99 | S. cerevisiae deletion strains, locus YLR102C, strain apc9, stronger effect = lower value 1.02 | S. cerevisiae deletion strains, locus YLR221C, strain rsa3, stronger effect = lower value 0.986 | S. cerevisiae deletion strains, locus YLR258W, strain gsy2, stronger effect = lower value 0.995 | S. cerevisiae deletion strains, locus YLR262C, strain YPT6 (second series), stronger effect = lower value 1.04 | S. cerevisiae deletion strains, locus YLR262C, strain YPT6, stronger effect = lower value 1.01 | S. cerevisiae deletion strains, locus YLR268W, strain sec22, stronger effect = lower value 0.998 | S. cerevisiae deletion strains, locus YLR320W, strain mms22, stronger effect = lower value 0.98 | S. cerevisiae deletion strains, locus YLR330W, strain CHS5, stronger effect = lower value 1.01 | S. cerevisiae deletion strains, locus YLR342W, strain FKS1 (second series), stronger effect = lower value 0.989 | S. cerevisiae deletion strains, locus YLR342W, strain FKS1, stronger effect = lower value 1.01 | S. cerevisiae deletion strains, locus YLR357W, strain rsc2, stronger effect = lower value 0.975 | S. cerevisiae deletion strains, locus YLR370C, strain arc18, stronger effect = lower value 1 | S. cerevisiae deletion strains, locus YLR371W, strain rom2, stronger effect = lower value 1.03 | S. cerevisiae deletion strains, locus YLR384C, strain iki3, stronger effect = lower value 1.02 | S. cerevisiae deletion strains, locus YLR418C, strain cdc73, stronger effect = lower value 0.993 | S. cerevisiae deletion strains, locus YML016C, strain PPZ1, stronger effect = lower value 1 | S. cerevisiae deletion strains, locus YML032C, strain rad52, stronger effect = lower value 1.02 | S. cerevisiae deletion strains, locus YML120C, strain ndi1, stronger effect = lower value 1.01 | S. cerevisiae deletion strains, locus YML124C, strain tub3, stronger effect = lower value 1.02 | S. cerevisiae deletion strains, locus YMR058W, strain fet3, stronger effect = lower value 1.01 | S. cerevisiae deletion strains, locus YMR078C, strain ctf18, stronger effect = lower value 1.03 | S. cerevisiae deletion strains, locus YMR125W, strain sto1, stronger effect = lower value 0.979 | S. cerevisiae deletion strains, locus YMR129W, stronger effect = lower value 1.01 | S. cerevisiae deletion strains, locus YMR205C, strain PFK2, stronger effect = lower value 0.994 | S. cerevisiae deletion strains, locus YMR223W, strain ubp8, stronger effect = lower value 1.01 | S. cerevisiae deletion strains, locus YMR231W, strain pep5, stronger effect = lower value 1.02 | S. cerevisiae deletion strains, locus YMR263W, strain SAP30, stronger effect = lower value 1.01 | S. cerevisiae deletion strains, locus YMR307W, strain GAS1, stronger effect = lower value 0.973 | S. cerevisiae deletion strains, locus YNL067W, strain RPL9B, stronger effect = lower value 0.998 | S. cerevisiae deletion strains, locus YNL071W, strain lat1, stronger effect = lower value 1 | S. cerevisiae deletion strains, locus YNL128W, strain TEP1, stronger effect = lower value 0.995 | S. cerevisiae deletion strains, locus YNL153C, strain GIM3, stronger effect = lower value 1 | S. cerevisiae deletion strains, locus YNL209W, strain ssb2, stronger effect = lower value 1 | S. cerevisiae deletion strains, locus YNL233W, strain BNI4, stronger effect = lower value 0.985 | S. cerevisiae deletion strains, locus YNL248C, strain rpa49, stronger effect = lower value 0.991 | S. cerevisiae deletion strains, locus YNL250W, strain rad50, stronger effect = lower value 1.02 | S. cerevisiae deletion strains, locus YNL271C, strain bni1, stronger effect = lower value 1.02 | S. cerevisiae deletion strains, locus YNL298W, strain CLA4, stronger effect = lower value 1.02 | S. cerevisiae deletion strains, locus YNL307C, strain MCK1, stronger effect = lower value 1.04 | S. cerevisiae deletion strains, locus YNL322C, strain KRE1 (second series), stronger effect = lower value 1.02 | S. cerevisiae deletion strains, locus YNL322C, strain KRE1, stronger effect = lower value 1 | S. cerevisiae deletion strains, locus YNR049C, strain mso1, stronger effect = lower value 1.01 | S. cerevisiae deletion strains, locus YNR052C, strain pop2, stronger effect = lower value 1.03 | S. cerevisiae deletion strains, locus YOL006C, strain TOP1, stronger effect = lower value 0.995 | S. cerevisiae deletion strains, locus YOL012C, strain htz1 1.66 | S. cerevisiae deletion strains, locus YOL147C, strain pex11, stronger effect = lower value 1.03 | S. cerevisiae deletion strains, locus YOR001W, strain rrp6, stronger effect = lower value 0.995 | S. cerevisiae deletion strains, locus YOR061W, strain CKA2, stronger effect = lower value 0.995 | S. cerevisiae deletion strains, locus YOR069W, strain VPS5, stronger effect = lower value 1.01 | S. cerevisiae deletion strains, locus YOR070C, strain gyp1, stronger effect = lower value 1 | S. cerevisiae deletion strains, locus YOR080W, strain dia2, stronger effect = lower value 1 | S. cerevisiae deletion strains, locus YOR083W, strain WHI5, stronger effect = lower value 0.991 | S. cerevisiae deletion strains, locus YOR106W, strain vam3, stronger effect = lower value 0.995 | S. cerevisiae deletion strains, locus YOR136W, strain idh2, stronger effect = lower value 1.03 | S. cerevisiae deletion strains, locus YOR144C, strain elg1, stronger effect = lower value 1.01 | S. cerevisiae deletion strains, locus YOR184W, strain ser1, stronger effect = lower value 1.02 | S. cerevisiae deletion strains, locus YOR265W, strain rbl2, stronger effect = lower value 1.01 | S. cerevisiae deletion strains, locus YOR270C, strain vph1, stronger effect = lower value 1.05 | S. cerevisiae deletion strains, locus YOR290C, strain snf2, stronger effect = lower value 0.984 | S. cerevisiae deletion strains, locus YOR316C, strain cot1, stronger effect = lower value 1.02 | S. cerevisiae deletion strains, locus YPL051W, strain arl3, stronger effect = lower value 1 | S. cerevisiae deletion strains, locus YPL055C, strain LGE1, stronger effect = lower value 0.993 | S. cerevisiae deletion strains, locus YPL078C, strain atp4, stronger effect = lower value 1.03 | S. cerevisiae deletion strains, locus YPL106C, strain sse1, stronger effect = lower value 1.01 | S. cerevisiae deletion strains, locus YPL240C, strain hsp82, stronger effect = lower value 1 | S. cerevisiae deletion strains, locus YPL241C, strain CIN2, stronger effect = lower value 1.05 | S. cerevisiae deletion strains, locus YPR119W, strain clb2, stronger effect = lower value 1.02 | S. cerevisiae deletion strains, locus YPR141C, strain kar3, stronger effect = lower value 1.02 | S. cerevisiae deletion strains, locus YPR163C, strain tif3, stronger effect = lower value 1.02 | S. cerevisiae deletion strains, locus YPR167C, strain met16, stronger effect = lower value 1.02 | S. cerevisiae deletion strains, strain wtn01, stronger effect = lower value 1.01 | S. cerevisiae strains, strain wild type, stronger effect = lower value 1
